Experimental data taken from PubChem BioAssay (EPA / NIEHS).
Results filed as inconclusive are left out. Active and inactive are the calls of the source. Rule for the calls, unless noted: active = hit-call score of the fitted dose curve at least 0.9, where 1 is the maximum; inconclusive = response in the unintended direction; inactive = score below 0.9.

What was measured:
[1] = ATG_TAL_CIS: Attagene CIS-FACTORIAL HepG2 Assay for human TAL Basal Promoter (AID 2282966; active = hit-call score of the fitted dose curve at least 0.9, where 1 is the maximum; inactive = score below 0.9;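 note: background control endpoint measuring basal TAL promoter reporter mRNA not a specific factor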); details: HepG2 Attagene cis-factorial TAL promoter reporter; actives raise or lower the signal
Outline: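 Background-control endpoint: basal TAL promoter reporter transcripts in transiently transfected HepG2, measured 24 h after dosing. Read-out by RT-PCR with fluorescent primer extension and capillary electrophoresis; gain or loss of signal fitted relative to DMSO.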

[2] = ATG_TGFb_CIS: Attagene CIS-FACTORIAL HepG2 Assay for human Transforming Growth Factor (TGF) (AID 2282967; active = hit-call score of the fitted dose curve at least 0.9, where 1 is the maximum; inactive = score below 0.9); details: HepG2 Attagene CIS TGFb reporter, mRNA transcription; actives raise or lower the signal
Outline: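 Cells were dosed for 24 hours, after which total RNA was reverse-transcribed and reporter sequences amplified, labeled and sized by capillary electrophoresis. Activity was fitted in both directions against DMSO.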

[3] = ATG_VDRE_CIS: Attagene CIS-FACTORIAL HepG2 Assay for human Vitamin D Receptor Element (VDRE) (AID 2282968; active = hit-call score of the fitted dose curve at least 0.9, where 1 is the maximum; inactive = score below 0.9); details: HepG2 VDRE cis-reporter transcription, actives raise or lower the signal
Outline: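 Transient MRTU transfection of HepG2, 24 h compound exposure. Readout: reporter transcripts via RT-PCR and capillary electrophoresis, fluorescence. Bidirectional fit vs DMSO.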

[4] = biological target: Nuclear receptor subfamily 1 group I member 3 (Homo sapiens) (UniProt Q14994); test: ATG_CAR_TRANS: Attagene TRANS-FACTORIAL HepG2 Assay for human Constitutive Androstane Receptor (CAR) (AID 2282969); details: HepG2 Attagene TRANS-FACTORIAL CAR reporter;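 note: activators raise reporter mRNA above DMSO so AC50 marks induction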
Sequence of Nuclear receptor subfamily 1 group I member 3 (Homo sapiens) (Q14994 whole entry, looked up, the tested form may be a part): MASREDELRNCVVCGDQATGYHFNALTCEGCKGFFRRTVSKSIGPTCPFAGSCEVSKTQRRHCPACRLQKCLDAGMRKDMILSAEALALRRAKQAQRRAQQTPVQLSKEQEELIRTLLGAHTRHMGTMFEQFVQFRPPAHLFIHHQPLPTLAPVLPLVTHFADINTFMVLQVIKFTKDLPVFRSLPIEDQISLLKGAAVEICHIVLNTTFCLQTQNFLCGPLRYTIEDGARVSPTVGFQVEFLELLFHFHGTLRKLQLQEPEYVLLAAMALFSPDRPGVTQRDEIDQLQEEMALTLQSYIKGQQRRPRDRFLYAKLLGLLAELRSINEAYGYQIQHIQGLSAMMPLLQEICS
Outline: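 Transiently transfected HepG2, multiplex TRANS reporters (CAR-Gal4 chimera driving GAL4-UAS reporter). 24 h dosing. Readout: reporter transcript by RT-PCR + capillary electrophoresis, fluorescence intensity; positive direction vs DMSO.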

[5] = biological target: X-box-binding protein 1 (Homo sapiens) (UniProt P17861); test: ATG_Xbp1_CIS: Attagene CIS-FACTORIAL HepG2 Assay for human X-box Binding Protein 1 (XBP1) (AID 2282972; active = hit-call score of the fitted dose curve at least 0.9, where 1 is the maximum; inactive = score below 0.9); details: HepG2 XBP1 cis-element reporter, Attagene multiplex; actives raise or lower the signal
Sequence of X-box-binding protein 1 (Homo sapiens) (P17861 whole entry, looked up): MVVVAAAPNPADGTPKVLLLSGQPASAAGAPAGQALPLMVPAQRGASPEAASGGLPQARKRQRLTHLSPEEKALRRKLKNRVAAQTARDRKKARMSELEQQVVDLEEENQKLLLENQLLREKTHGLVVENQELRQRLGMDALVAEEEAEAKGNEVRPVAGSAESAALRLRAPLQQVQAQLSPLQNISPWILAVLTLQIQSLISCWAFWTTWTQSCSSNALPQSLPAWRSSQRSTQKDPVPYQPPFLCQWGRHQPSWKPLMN
Outline: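 Human hepatoma HepG2, cis-element reporter system, 24 h treatment; mRNA quantified by RT-PCR/CE fluorescence; fit relative to DMSO.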

[6] = ATG_M_19_TRANS: Attagene TRANS-FACTORIAL HepG2 Assay for M19 Transcription Factor (Internal Marker) (AID 2282974); details: HepG2 Attagene TRANS-FACTORIAL M19 internal marker reporter
Outline: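 Using RT-PCR and capillary electrophoresis, reporter mRNA from transiently transfected human HepG2 cells was quantified following 24 h exposure; activity was fitted in the positive direction against DMSO.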

[7] = ATG_GAL4_TRANS: Attagene TRANS-FACTORIAL HepG2 Assay for GAL4 (Internal Marker) (AID 2282976); details: HepG2 Attagene TRANS GAL4 internal marker reporter
Outline: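 In transfected human HepG2 liver cells dosed 24 h, GAL4 reporter mRNA serves as a baseline marker. Detection by RT-PCR with fluorescent capillary electrophoresis, activity fitted upward relative to DMSO.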

[8] = biological target: Oxysterols receptor LXR-beta (Homo sapiens) (UniProt P55055); test: ATG_LXRb_TRANS: Attagene TRANS-FACTORIAL HepG2 Assay for human Liver X Receptor beta (LXRb) (AID 2282981); details: HepG2 Attagene TRANS GAL4-LXRb reporter, mRNA
Sequence of Oxysterols receptor LXR-beta (Homo sapiens) (P55055 whole entry, looked up, the tested form may be a part): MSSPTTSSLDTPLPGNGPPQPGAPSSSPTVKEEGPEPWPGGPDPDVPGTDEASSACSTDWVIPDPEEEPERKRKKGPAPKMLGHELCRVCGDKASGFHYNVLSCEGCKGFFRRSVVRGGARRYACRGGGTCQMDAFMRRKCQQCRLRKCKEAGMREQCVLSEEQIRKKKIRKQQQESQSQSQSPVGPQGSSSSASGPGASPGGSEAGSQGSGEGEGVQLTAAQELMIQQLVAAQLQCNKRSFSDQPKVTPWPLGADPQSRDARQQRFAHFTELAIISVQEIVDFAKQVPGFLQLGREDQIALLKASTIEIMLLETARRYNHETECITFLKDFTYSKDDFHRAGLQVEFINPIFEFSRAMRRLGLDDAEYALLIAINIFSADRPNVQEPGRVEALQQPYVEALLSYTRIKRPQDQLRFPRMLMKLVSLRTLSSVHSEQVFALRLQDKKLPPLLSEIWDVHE
Outline: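 Readout: fluorescent reporter mRNA fragments resolved by capillary electrophoresis after RT-PCR. System: transiently transfected human HepG2, exogenous LXRb-Gal4 chimera driving GAL4-UAS reporter, 24 h dosing. Activity fitted upward against DMSO baseline.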

[9] = biological target: Hepatocyte nuclear factor 4-alpha (Homo sapiens) (UniProt P41235); test: ATG_HNF4a_TRANS: Attagene TRANS-FACTORIAL HepG2 Assay for human Hepatocyte Nuclear Factor 4 alpha (HNF4a) (AID 2282982); details: HepG2 HNF4a transactivation reporter, mRNA readout
Sequence of Hepatocyte nuclear factor 4-alpha (Homo sapiens) (P41235 whole entry, looked up): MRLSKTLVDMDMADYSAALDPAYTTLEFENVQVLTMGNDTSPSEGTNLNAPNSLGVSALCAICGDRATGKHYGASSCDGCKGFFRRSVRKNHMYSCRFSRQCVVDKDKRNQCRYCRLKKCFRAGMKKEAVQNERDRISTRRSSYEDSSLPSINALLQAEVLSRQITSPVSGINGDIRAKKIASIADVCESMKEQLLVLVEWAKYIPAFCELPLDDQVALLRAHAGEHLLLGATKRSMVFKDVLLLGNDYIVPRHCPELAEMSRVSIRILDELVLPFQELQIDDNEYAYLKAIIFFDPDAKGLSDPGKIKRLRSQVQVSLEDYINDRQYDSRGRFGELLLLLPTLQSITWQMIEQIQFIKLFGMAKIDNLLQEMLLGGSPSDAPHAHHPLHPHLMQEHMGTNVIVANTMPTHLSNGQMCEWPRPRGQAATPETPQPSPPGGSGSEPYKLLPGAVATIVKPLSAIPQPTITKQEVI
Outline: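 Transient MRTU transfection of HepG2, 24 h dosing. Readout: reporter mRNA via RT-PCR + capillary electrophoresis, fluorescence; activity fit upward relative to DMSO control.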

[10] = ATG_M_06_TRANS: Attagene TRANS-FACTORIAL HepG2 Assay for M06 Transcription Factor (Internal Marker) (AID 2282983); details: HepG2 Attagene TRANS M06 internal marker reporter
Outline: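 Background-control reporter readout: after 24 h chemical exposure of transiently transfected HepG2 (GAL4-UAS reporter units), mRNA quantified by RT-PCR with fluorescent labeling and capillary electrophoresis. Gain-of-signal fitting against DMSO baseline.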

[11] = biological target: Transcriptional activator Myb (Homo sapiens) (UniProt P10242); test: ATG_Myb_CIS: Attagene CIS-FACTORIAL HepG2 Assay for human Myeloblastosis (Myb) Proto-Oncogene Transcription Factor (AID 2282986; active = hit-call score of the fitted dose curve at least 0.9, where 1 is the maximum; inactive = score below 0.9); details: HepG2 Attagene CIS-FACTORIAL Myb reporter transcription; actives raise or lower the signal
Sequence of Transcriptional activator Myb (Homo sapiens) (P10242 whole entry, looked up): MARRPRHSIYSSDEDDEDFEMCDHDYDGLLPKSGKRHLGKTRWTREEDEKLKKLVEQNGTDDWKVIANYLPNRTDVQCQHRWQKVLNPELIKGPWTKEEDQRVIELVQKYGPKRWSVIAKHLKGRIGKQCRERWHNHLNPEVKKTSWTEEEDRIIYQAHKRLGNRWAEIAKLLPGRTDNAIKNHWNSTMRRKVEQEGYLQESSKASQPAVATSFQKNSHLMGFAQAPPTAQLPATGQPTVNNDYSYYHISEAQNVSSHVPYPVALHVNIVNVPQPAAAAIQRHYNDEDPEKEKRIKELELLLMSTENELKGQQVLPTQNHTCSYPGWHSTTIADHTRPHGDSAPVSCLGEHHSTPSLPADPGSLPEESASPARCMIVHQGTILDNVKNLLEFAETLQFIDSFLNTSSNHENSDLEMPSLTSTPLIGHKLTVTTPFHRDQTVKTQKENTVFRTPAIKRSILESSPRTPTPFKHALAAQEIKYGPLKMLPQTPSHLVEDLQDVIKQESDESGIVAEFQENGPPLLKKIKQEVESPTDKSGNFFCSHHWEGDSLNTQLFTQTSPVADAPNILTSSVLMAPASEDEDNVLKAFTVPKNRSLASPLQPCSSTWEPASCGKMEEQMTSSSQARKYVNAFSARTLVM
Outline: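 In this HepG2 transient-transfection format, cis-regulated reporter mRNA is quantified 24 h post-dosing by RT-PCR with capillary electrophoresis, fitted bidirectionally to DMSO baseline.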

[12] = biological target: Nuclear respiratory factor 1 (Homo sapiens) (UniProt Q16656); test: ATG_NRF1_CIS: Attagene CIS-FACTORIAL HepG2 Assay for human Nuclear Respiratory Factor 1 (NRF1) Orphan Gene (AID 2282987; active = hit-call score of the fitted dose curve at least 0.9, where 1 is the maximum; inactive = score below 0.9); details: HepG2 NRF1 cis-element reporter, Attagene multiplex; actives raise or lower the signal
Sequence of Nuclear respiratory factor 1 (Homo sapiens) (Q16656 whole entry, looked up): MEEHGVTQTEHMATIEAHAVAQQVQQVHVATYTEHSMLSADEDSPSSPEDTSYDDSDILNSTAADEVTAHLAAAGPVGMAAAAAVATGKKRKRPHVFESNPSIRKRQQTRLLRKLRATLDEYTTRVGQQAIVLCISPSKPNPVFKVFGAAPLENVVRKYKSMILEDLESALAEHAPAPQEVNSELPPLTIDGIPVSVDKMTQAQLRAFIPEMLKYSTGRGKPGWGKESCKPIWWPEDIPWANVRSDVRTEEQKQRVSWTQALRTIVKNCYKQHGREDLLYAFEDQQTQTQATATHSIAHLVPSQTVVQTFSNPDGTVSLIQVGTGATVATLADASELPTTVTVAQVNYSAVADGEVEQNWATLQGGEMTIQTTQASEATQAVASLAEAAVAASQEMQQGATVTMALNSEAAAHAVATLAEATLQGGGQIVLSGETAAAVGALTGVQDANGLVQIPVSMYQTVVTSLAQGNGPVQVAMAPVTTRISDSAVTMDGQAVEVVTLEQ
Outline: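 Using DMSO as baseline, gain- or loss-of-signal was fitted for reporter mRNA levels in HepG2 cells transiently transfected with cis-regulated reporter units. Samples were taken 24 h after dosing and read by RT-PCR with capillary electrophoresis.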

[13] = biological target: Estrogen-related receptor gamma (Homo sapiens) (UniProt P62508); test: ATG_ERRg_TRANS: Attagene TRANS-FACTORIAL HepG2 Assay for human Estrogen-Related Receptor gamma (ERRg) (AID 2282977); details: HepG2 Attagene TRANS reporter, ERRg transactivation;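 note: hits increase reporter signal over DMSO so potencies reflect activators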
Sequence of Estrogen-related receptor gamma (Homo sapiens) (P62508 whole entry, looked up, the tested form may be a part): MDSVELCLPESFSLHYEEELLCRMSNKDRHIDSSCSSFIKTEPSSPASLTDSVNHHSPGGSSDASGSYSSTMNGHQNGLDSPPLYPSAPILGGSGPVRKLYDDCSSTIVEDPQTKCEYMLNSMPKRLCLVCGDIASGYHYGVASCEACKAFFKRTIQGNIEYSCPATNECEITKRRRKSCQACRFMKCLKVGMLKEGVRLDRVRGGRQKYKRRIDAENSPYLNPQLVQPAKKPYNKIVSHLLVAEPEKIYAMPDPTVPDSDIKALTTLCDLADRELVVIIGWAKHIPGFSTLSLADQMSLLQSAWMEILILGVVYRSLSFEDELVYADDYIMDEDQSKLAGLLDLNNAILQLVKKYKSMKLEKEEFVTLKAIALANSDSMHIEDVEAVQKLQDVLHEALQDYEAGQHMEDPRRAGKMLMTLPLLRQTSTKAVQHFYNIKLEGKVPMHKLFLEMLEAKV
Outline: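 Exogenous NR-Gal4 chimera activity was assessed in HepG2 cells bearing transfected GAL4-UAS reporters. After 24 h dosing, total RNA underwent RT-PCR, fluorescent primer extension and HpaI digestion before capillary electrophoresis, with gain of signal scored against DMSO.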

[14] = biological target: Glucocorticoid receptor (Homo sapiens) (UniProt P04150); test: ATG_GR_TRANS: Attagene TRANS-FACTORIAL HepG2 Assay for human Glucocorticoid Receptor (GR) (AID 2282978); details: HepG2 Attagene TRANS GR reporter, mRNA transcription;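 note: activators score as hits since higher reporter transcript over DMSO is fitted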
Sequence of Glucocorticoid receptor (Homo sapiens) (P04150 whole entry, looked up, the tested form may be a part): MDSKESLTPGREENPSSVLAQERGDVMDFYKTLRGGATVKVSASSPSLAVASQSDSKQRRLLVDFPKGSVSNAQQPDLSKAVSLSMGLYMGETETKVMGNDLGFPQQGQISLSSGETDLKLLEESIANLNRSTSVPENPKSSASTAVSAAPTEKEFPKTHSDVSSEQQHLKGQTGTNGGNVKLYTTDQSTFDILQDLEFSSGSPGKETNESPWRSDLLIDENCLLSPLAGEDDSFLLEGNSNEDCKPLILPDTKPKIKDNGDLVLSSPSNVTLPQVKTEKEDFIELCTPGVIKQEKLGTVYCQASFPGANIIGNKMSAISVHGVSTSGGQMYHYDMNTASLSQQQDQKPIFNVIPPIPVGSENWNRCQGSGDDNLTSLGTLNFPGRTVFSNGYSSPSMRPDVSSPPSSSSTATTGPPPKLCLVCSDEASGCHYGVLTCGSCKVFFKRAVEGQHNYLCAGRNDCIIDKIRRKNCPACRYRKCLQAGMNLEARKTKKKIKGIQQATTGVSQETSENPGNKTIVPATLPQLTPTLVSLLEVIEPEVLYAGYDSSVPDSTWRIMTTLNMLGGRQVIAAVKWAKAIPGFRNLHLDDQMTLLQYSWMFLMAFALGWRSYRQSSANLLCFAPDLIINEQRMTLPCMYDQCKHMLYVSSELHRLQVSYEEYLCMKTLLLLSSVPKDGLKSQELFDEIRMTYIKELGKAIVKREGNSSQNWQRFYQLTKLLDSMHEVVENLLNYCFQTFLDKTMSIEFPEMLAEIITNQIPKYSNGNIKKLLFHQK
Outline: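 Exogenous NR-GAL4 fusion activity was assessed through induced GAL4-UAS reporter transcripts in transfected human HepG2 cells, quantified after 24 h by RT-PCR and fluorescent capillary electrophoresis with DMSO as baseline.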

[15] = biological target: Bile acid receptor (Homo sapiens) (UniProt Q96RI1); test: ATG_FXR_TRANS: Attagene TRANS-FACTORIAL HepG2 Assay for Farnesoid X Receptor (FXR) (AID 2282979); details: HepG2 Attagene TRANS FXR-GAL4 reporter transcription;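 note: hits raise reporter mRNA above DMSO so AC50 marks FXR activation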
Sequence of Bile acid receptor (Homo sapiens) (Q96RI1 whole entry, looked up, the tested form may be a part): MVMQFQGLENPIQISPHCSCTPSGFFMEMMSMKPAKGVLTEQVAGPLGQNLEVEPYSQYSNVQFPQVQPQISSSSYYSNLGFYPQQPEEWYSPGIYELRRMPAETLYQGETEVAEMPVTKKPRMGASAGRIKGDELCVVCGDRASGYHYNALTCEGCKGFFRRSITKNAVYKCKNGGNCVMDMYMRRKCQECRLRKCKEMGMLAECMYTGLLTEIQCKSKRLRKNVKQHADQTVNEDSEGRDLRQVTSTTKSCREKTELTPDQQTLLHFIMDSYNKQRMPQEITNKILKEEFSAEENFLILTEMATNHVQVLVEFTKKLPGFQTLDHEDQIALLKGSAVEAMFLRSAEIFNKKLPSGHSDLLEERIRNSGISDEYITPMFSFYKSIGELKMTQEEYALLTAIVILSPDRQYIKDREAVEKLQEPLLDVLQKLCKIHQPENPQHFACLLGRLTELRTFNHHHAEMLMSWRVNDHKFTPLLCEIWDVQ
Outline: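 Reporter transcripts from transfected HepG2 cells were measured 24 h after dosing, using RT-PCR with capillary electrophoresis of 6-FAM-labelled fragments. The read-out reflects activity of exogenous FXR-Gal4 chimera on GAL4-UAS units, with induction relative to DMSO.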

[16] = biological target: Oxysterols receptor LXR-alpha (Homo sapiens) (UniProt Q13133); test: ATG_LXRa_TRANS: Attagene TRANS-FACTORIAL HepG2 Assay for human Liver X Receptor alpha (LXRa) (AID 2282980); details: HepG2 Attagene TRANS reporter, LXRa transactivation
Sequence of Oxysterols receptor LXR-alpha (Homo sapiens) (Q13133 whole entry, looked up, the tested form may be a part): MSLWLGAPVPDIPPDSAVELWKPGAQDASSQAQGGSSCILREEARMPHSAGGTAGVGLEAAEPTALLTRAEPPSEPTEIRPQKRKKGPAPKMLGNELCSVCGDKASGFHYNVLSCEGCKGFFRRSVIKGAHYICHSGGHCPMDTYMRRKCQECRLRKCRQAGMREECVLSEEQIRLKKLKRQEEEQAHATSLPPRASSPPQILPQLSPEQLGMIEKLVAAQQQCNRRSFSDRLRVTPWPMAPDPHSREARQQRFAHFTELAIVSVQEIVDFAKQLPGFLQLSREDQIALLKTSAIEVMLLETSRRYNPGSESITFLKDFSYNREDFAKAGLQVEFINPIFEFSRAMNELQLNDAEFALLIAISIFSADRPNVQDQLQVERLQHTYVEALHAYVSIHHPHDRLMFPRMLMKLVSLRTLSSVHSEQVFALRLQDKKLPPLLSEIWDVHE
Outline: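 Chemical-induced reporter mRNA measured by RT-PCR with fluorescent labelling and capillary electrophoresis after 24 h dosing of transiently transfected HepG2 cells expressing exogenous NR-Gal4 chimeras; increases scored against DMSO baseline.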

[17] = biological target: Nuclear receptor subfamily 4 group A member 2 (Homo sapiens) (UniProt P43354); test: ATG_NURR1_TRANS: Attagene TRANS-FACTORIAL HepG2 Assay for human Nuclear Receptor Related Protein 1 (NURR1) (AID 2282985); details: HepG2 Attagene TRANS reporter, mRNA readout
Outline: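 Read-out: reporter mRNA induction by RT-PCR plus capillary electrophoresis with fluorescence detection, after 24 h dosing of transfected HepG2 cells. Exogenous NR-Gal4 chimera activity drives GAL4-UAS reporter; activity fitted upward versus DMSO.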

[18] = ATG_M_32_TRANS: Attagene TRANS-FACTORIAL HepG2 Assay for M32 Transcription Factor (Internal Marker) (AID 2282984); details: HepG2 Attagene TRANS M32 internal marker reporter
Outline: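 Read-out: fluorescent reporter cDNA fragments resolved by capillary electrophoresis after RT-PCR of total RNA. Transfected HepG2 cells were exposed to chemical for 24 h. Activity scored in the positive direction relative to DMSO.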

[19] = biological target: Steroid hormone receptor ERR1 (Homo sapiens) (UniProt P11474); test: ATG_ERRa_TRANS: Attagene TRANS-FACTORIAL HepG2 Assay for human Estrogen-Related Receptor alpha (ERRa) (AID 2282971); details: HepG2 Attagene TRANS reporter, ERRa transactivation
Outline: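 Reporter transcripts from ERRa-Gal4 chimera activity measured in transiently transfected human HepG2 cells 24 hours after dosing, using RT-PCR with 6-FAM primer extension, HpaI digestion and capillary electrophoresis; DMSO is baseline.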

Measured: AC50

COCCOC(=O)c1ccccc1C(=O)OCCOC
not listed: [13] | [14] | [15] | [16] | [17] | [18] | [19]
inactive: all other assays above

C=Cc1ccncc1
active: [3] 20.2 µM | [5] 26.1 µM | [9] 84.1 µM | [17] 100 µM | [11] 30.8 µM | [12] 37.5 µM
not listed: [7] | [18] | [19]
inactive: all other assays above

CCCCCc1ccco1
not listed: [7] | [8] | [10] | [13] | [14] | [16] | [17] | [19]
inactive: all other assays above

COc1ccc(N)c([N+](=O)[O-])c1
inactive: [1] | [2] | [3] | [4] | [5] | [6] | [7] | [10] | [11] | [12]

CCCCC(CC)(CO)CO
inactive: [1] | [2] | [3] | [4] | [5] | [6] | [7] | [11] | [12]

Cc1ccc2c(c1)C(=O)OC2=O
not listed: [7] | [8] | [10] | [13] | [15] | [16] | [17] | [19]
inactive: all other assays above

O=C1c2ccccc2C(=O)c2c(O)ccc(O)c21
not listed: [7] | [14] | [17] | [18] | [19]
inactive: all other assays above

CCCCCCCCC=CCCCCCCCC1=NCCN1CCO
active: [2] 0.666 µM
not listed: [4] | [7] | [12] | [14] | [16] | [17] | [18]
inactive: all other assays above

CCCCCCCCCCCCN1CCCCCC1=O
active: [5] 14.5 µM
not listed: [6] | [7] | [13] | [17] | [18] | [19]
inactive: all other assays above

COC(=O)c1cccnc1
not listed: [4] | [8] | [15] | [17] | [19]
inactive: all other assays above

CCCCCCCCN1CCCC1=O
inactive: [1] | [2] | [3] | [4] | [5] | [14] | [15] | [10] | [11] | [12]
